Key:
Experiment in all cases: thermal shift delta Tm vs DMSO control; higher = stronger stabilization (binding)
Settings in all cases: 12.5 µM; protein concentration 2 µM
LOC_OS04G57630-cb004 = system: LOC_OS04G57630-cb004
Procedure, shortened: (§1)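 Compounds dissolved in DMSO were added to purified rice kinase domain constructs, which had been expressed in E. coli, for differential scanning fluorimetry. Each well held 19.5 μl of 2 μM kinase in 100 mM potassium phosphate pH 7.5, 150 mM NaCl, 10% glycerol and 5 × SYPRO Orange. Fluorescence was followed from 25°C to 95°C at a rate of 0.05°C/s. Shifts in Boltzmann-fitted melting temperature are triplicate means relative to DMSO-only protein.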

LOC_OS05G07850-cb002 = system: LOC_OS05G07850-cb002
Procedure, shortened: as §1

LOC_OS05G16824-cb004 = system: LOC_OS05G16824-cb004
Procedure, shortened: as §1

LOC_OS05G28520-cb001 = system: LOC_OS05G28520-cb001
Procedure, shortened: as §1

LOC_OS05G30820-cb001 = system: LOC_OS05G30820-cb001
Procedure, shortened: as §1

LOC_OS05G43570-cb004 = system: LOC_OS05G43570-cb004
Procedure, shortened: as §1

LOC_OS06G16330-cb003 = system: LOC_OS06G16330-cb003
Procedure, shortened: as §1

LOC_OS06G22820-cb001 = system: T1, LOC_OS06G22820-cb001
T1 sequence (whole entry): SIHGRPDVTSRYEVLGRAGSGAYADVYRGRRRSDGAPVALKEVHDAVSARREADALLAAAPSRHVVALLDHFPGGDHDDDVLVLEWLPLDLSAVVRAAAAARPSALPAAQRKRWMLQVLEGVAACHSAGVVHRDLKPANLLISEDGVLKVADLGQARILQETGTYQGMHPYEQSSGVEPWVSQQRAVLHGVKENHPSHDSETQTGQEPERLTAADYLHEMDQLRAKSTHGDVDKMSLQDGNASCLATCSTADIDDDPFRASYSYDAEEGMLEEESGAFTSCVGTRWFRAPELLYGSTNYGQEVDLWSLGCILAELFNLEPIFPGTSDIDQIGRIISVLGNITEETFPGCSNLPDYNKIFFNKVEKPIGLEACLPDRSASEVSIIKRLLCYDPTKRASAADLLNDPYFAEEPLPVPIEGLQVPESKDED
Procedure, shortened: as §1

LOC_OS07G06570-cb004 = system: LOC_OS07G06570-cb004
Procedure, shortened: as §1

LOC_OS07G07230-cb001 = system: LOC_OS07G07230-cb001
Procedure, shortened: as §1

Sequence of LOC_OS06G16330-cb003 (as listed by the source): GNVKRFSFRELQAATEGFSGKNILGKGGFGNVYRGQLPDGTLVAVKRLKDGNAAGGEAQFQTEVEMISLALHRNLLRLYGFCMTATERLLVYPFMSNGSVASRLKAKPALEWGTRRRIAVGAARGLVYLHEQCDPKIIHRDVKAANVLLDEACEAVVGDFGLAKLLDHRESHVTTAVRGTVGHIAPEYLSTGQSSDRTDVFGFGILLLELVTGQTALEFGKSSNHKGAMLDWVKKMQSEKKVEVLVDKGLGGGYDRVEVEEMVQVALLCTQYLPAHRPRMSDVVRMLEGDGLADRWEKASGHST

Structure (SMILES) | thermal shift delta Tm (LOC_OS04G57630-cb004) [°C] | thermal shift delta Tm (LOC_OS05G07850-cb002) [°C] | thermal shift delta Tm (LOC_OS05G16824-cb004) [°C] | thermal shift delta Tm (LOC_OS05G28520-cb001) [°C] | thermal shift delta Tm (LOC_OS05G30820-cb001) [°C] | thermal shift delta Tm (LOC_OS05G43570-cb004) [°C] | thermal shift delta Tm (LOC_OS06G16330-cb003) [°C] | thermal shift delta Tm (LOC_OS06G22820-cb001) [°C] | thermal shift delta Tm (LOC_OS07G06570-cb004) [°C] | thermal shift delta Tm (LOC_OS07G07230-cb001) [°C]
CCNC(=O)Nc1ccc(-c2nc3c(c(N4CCOC[C@@H]4C)n2)CCN(C2COC2)C3)cc1 | 0.05 | 0.56 | -1.52 | 0 | 0.54 | 0.3 | 0.18 | 0.27 | 1.06 | 0.66
COc1ccc(-c2ccc3ncc4c(c3c2)n(-c2ccc(N3CCNCC3)c(C(F)(F)F)c2)c(=O)n4C)cn1 | 0.96 | 10.2 | 2.52 | 0.28 | 0.54 | 0.36 | 4.63 | 0.38 | 0.59 | 0.06
CC(C)NC[C@@H](C(=O)N1CCN(c2ncnc3c2[C@H](C)C[C@H]3O)CC1)c1ccc(Cl)cc1 [Ipatasertib (GDC-0068)] | -0.05 | 0.18 | -3.22 | 0.5 | 0.46 | 0.17 | -0.53 | 0.38 | 1.25 | 0.21
Cc1cc2c(F)c(Oc3ncnn4cc(OC[C@@H](C)O)c(C)c34)ccc2[nH]1 | 0.32 | 2.97 | -0.74 | 0.85 | 0.47 | -0.02 | 0.19 | 0.53 | 0.51 | 0.51
COc1nccnc1NS(=O)(=O)c1ccc(NC(=O)/C=C/c2ccc([N+](=O)[O-])s2)cc1 [Necrosulfonamide] | -0.33 | -1.15 | -2.3 | -0.14 | 0.41 | 0.39 | -0.03 | 0.79 | 0.22 | 0.63
O=C1Nc2ccccc2/C1=C1/Nc2ccccc2C1=O [Indirubin] | 0.28 | 5.1 | -2.11 | 0.79 | 1.11 | 0.4 | 0.35 | 0.47 | 1.39 | 0.66
NC(=O)c1ccc(N(C(N)=O)c2c(F)cccc2F)nc1-c1ccc(F)cc1F | 0.21 | -0.33 | -5.64 | 0.58 | 0.41 | 0.22 | -0.58 | 0.8 | 1.05 | 0.18
COc1cc(OC)c(C=C2C(=O)Nc3ccccc32)c(OC)c1 | 0.1 | 0.55 | -0.46 | 0.31 | 0.46 | -0.11 | -0.29 | 0.44 | 1.13 | 0.96
O=C(Nc1cc(C(F)(F)F)cc(C(F)(F)F)c1)c1cc(Cl)ccc1O | -0.05 | -0.13 | -0.94 | 0.78 | 0.67 | 0.76 | 0.52 | 0.91 | 1.68 | -0.11
CC(C)(C)c1cc(/C=C(\C#N)C(N)=S)cc(C(C)(C)C)c1O [Tyrphostin AG 879] | -0.19 | 12.1 | -5.25 | 1.25 | 1.1 | 1.09 | 1.66 | 1.38 | 2.77 | 0.65

— the supplement of paper PMC9694430
